Inhibition data for four molecules are collected here from ChEMBL document CHEMBL1961873, “Compounds: GSK PKIS; Assays: Nanosyn kinase panel” (2012).

Experiment [1] deals with T1, 3-phosphoinositide-dependent protein kinase 1 (Homo sapiens) (UniProt O15530).
T1 sequence (whole entry): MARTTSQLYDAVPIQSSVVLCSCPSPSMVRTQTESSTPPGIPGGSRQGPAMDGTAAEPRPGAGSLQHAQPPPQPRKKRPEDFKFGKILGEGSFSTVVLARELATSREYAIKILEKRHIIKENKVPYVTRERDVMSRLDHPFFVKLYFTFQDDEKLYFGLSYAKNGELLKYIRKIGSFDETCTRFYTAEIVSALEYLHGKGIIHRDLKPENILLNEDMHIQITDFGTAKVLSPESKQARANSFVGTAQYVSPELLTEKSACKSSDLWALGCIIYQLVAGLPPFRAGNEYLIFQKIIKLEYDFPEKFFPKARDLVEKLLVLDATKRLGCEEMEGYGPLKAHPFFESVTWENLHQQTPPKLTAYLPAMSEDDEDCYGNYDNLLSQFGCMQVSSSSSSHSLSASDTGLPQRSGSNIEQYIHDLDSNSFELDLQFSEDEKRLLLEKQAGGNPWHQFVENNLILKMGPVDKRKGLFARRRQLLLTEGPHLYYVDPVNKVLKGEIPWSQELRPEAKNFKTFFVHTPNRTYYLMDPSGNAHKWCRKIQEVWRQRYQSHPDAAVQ
As to conditions: at 0.1 µM.

Experiment [2] has as its target cAMP-dependent protein kinase catalytic subunit alpha (Homo sapiens) (UniProt P17612). As to conditions: at 0.1 µM.
Experiment [3] has the same target. As to conditions: at 1 µM.
The target of experiment [4] is Protein kinase C alpha type (Homo sapiens) (UniProt P17252). As to conditions: at 0.1 µM.
Experiment [5] has the same target. As to conditions: at 1 µM.
Experiment [6] addresses Protein kinase C beta type (Homo sapiens) (UniProt P05771). As to conditions: at 0.1 µM.
Experiment [7] has the same target. As to conditions: at 1 µM.
In experiment [8] the target is Protein kinase C eta type (Homo sapiens) (UniProt P24723). As to conditions: at 0.1 µM.
Experiment [9] has the same target. As to conditions: at 1 µM.
Experiment [10] deals with Protein kinase C gamma type (Homo sapiens) (UniProt P05129). As to conditions: at 0.1 µM.
Experiment [11] has the same target. As to conditions: at 1 µM.
For experiment [12], the target named is T2, Protein kinase C iota type (Homo sapiens) (UniProt P41743).
T2 sequence (whole entry): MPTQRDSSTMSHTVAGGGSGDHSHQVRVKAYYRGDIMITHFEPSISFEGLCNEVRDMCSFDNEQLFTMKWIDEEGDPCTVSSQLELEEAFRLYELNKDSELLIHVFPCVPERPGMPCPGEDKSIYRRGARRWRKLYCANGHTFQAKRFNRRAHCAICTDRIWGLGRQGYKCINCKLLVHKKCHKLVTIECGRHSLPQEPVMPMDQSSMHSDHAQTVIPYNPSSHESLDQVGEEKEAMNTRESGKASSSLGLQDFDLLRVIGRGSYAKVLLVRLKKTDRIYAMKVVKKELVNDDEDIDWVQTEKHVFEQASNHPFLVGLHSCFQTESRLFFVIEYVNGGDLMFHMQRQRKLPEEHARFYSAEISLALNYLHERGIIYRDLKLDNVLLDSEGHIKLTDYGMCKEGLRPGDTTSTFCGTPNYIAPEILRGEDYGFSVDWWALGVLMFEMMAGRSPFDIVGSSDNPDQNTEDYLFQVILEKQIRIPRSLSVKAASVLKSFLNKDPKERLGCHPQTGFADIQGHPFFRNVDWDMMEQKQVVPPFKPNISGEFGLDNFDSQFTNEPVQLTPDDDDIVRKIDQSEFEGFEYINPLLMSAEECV
As to conditions: at 0.1 µM.

Experiment [13] deals with T2, Protein kinase C iota type (Homo sapiens). As to conditions: at 1 µM.
For experiment [14], the target named is Protein kinase C theta type (Homo sapiens) (UniProt Q04759). As to conditions: at 0.1 µM.
For experiment [15] the target is unchanged. As to conditions: at 1 µM.
Experiment [16] deals with Protein kinase C beta type (Homo sapiens) (UniProt P05771). As to conditions: at 0.1 µM. This is another data set of the same source.
Experiment [17] has the same target. As to conditions: at 1 µM. The source holds these as a separate data set.
Experiment [18] concerns the target T3, Serine/threonine-protein kinase D1 (Homo sapiens) (UniProt Q15139).
T3 sequence (whole entry): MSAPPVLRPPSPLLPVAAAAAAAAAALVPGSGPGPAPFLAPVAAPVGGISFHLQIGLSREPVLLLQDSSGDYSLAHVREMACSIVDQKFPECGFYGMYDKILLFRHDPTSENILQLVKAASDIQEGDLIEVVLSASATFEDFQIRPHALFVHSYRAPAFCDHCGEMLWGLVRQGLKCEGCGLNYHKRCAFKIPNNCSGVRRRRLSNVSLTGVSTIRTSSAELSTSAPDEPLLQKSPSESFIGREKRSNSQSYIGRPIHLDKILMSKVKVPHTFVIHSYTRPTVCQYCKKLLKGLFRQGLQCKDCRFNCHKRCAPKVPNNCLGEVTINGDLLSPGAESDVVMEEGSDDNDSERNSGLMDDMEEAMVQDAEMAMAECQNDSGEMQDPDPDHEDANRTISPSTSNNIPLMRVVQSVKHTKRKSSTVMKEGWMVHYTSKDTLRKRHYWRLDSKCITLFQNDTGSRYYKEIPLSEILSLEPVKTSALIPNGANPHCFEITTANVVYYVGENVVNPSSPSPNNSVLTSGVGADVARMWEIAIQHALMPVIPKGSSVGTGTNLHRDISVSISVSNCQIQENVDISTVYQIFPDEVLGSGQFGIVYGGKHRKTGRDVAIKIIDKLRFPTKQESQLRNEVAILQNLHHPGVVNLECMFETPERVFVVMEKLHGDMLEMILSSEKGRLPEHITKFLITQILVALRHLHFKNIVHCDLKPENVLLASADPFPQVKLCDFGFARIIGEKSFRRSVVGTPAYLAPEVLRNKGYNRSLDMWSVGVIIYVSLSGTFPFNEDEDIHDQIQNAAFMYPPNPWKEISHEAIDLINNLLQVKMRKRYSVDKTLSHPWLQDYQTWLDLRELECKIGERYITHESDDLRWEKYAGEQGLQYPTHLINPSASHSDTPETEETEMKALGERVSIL
As to conditions: at 0.1 µM.

The target in experiment [19] is T3, Serine/threonine-protein kinase D1 (Homo sapiens). As to conditions: at 1 µM.
The target in experiment [20] is T4, Serine/threonine-protein kinase D2 (Homo sapiens) (UniProt Q9BZL6).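 Further: reported percent inhibition values are means, part of the GSK PKIS kinase panel screen.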
T4 sequence (whole entry): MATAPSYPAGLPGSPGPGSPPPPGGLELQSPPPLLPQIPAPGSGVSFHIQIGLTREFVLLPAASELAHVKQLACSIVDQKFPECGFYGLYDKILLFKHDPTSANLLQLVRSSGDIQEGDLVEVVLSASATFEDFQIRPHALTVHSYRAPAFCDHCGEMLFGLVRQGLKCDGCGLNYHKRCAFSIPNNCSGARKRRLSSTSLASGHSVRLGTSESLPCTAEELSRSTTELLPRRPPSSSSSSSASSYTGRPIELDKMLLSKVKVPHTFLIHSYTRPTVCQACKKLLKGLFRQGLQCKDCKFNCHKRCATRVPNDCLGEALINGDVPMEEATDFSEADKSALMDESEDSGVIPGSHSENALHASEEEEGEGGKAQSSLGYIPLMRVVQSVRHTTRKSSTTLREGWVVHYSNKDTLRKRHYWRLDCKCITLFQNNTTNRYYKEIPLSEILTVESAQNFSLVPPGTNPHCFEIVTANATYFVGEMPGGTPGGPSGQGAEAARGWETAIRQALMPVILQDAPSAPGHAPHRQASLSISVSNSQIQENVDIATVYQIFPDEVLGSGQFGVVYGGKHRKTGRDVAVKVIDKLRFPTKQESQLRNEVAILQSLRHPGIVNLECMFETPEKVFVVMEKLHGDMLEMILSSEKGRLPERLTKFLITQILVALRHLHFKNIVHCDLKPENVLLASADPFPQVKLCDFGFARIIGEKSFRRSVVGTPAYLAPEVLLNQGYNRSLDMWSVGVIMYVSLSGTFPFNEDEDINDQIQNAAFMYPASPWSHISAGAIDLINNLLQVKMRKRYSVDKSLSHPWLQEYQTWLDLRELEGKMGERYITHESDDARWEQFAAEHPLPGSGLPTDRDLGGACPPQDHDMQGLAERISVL
As to conditions: at 0.1 µM.

Sequence of Protein kinase C eta type (Homo sapiens) (P24723 whole entry): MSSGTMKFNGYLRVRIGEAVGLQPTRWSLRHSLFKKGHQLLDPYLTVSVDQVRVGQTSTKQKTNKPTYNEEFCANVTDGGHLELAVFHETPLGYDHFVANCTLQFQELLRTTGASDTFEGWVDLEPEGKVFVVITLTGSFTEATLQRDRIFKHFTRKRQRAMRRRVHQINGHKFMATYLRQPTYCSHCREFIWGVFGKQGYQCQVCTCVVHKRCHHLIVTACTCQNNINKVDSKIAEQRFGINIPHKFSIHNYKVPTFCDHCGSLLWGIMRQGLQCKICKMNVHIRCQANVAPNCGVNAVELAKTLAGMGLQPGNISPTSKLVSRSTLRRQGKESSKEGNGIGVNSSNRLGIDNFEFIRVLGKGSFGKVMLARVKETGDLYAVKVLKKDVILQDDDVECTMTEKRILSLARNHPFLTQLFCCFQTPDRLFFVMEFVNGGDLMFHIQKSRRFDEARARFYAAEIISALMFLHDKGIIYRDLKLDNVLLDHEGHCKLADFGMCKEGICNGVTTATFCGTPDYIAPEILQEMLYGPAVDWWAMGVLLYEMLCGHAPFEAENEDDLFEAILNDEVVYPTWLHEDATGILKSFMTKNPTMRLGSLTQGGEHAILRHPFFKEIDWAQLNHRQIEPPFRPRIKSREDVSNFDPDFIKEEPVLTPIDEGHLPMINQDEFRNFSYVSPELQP
Sequence of Protein kinase C beta type (Homo sapiens) (P05771 2-671 limits assumed): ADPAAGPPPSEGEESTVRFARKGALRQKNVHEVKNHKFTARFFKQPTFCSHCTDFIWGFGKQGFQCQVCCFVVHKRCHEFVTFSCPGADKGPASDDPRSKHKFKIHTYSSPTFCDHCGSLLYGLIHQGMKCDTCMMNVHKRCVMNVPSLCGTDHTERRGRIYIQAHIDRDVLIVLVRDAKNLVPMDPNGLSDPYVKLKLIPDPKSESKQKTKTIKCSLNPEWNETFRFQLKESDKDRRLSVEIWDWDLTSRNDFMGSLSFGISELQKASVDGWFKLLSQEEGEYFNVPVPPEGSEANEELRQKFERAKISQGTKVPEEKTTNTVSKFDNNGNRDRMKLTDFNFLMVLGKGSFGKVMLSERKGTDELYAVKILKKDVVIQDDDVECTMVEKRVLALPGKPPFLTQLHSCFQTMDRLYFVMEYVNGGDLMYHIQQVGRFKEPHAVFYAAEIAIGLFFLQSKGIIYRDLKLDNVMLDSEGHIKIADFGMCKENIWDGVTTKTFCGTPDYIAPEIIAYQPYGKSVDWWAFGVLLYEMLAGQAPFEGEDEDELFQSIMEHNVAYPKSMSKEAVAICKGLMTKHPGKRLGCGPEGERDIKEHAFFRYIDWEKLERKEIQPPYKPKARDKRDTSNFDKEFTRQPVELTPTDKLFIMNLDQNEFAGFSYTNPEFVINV
Sequence of Protein kinase C theta type (Homo sapiens) (Q04759 whole entry, looked up): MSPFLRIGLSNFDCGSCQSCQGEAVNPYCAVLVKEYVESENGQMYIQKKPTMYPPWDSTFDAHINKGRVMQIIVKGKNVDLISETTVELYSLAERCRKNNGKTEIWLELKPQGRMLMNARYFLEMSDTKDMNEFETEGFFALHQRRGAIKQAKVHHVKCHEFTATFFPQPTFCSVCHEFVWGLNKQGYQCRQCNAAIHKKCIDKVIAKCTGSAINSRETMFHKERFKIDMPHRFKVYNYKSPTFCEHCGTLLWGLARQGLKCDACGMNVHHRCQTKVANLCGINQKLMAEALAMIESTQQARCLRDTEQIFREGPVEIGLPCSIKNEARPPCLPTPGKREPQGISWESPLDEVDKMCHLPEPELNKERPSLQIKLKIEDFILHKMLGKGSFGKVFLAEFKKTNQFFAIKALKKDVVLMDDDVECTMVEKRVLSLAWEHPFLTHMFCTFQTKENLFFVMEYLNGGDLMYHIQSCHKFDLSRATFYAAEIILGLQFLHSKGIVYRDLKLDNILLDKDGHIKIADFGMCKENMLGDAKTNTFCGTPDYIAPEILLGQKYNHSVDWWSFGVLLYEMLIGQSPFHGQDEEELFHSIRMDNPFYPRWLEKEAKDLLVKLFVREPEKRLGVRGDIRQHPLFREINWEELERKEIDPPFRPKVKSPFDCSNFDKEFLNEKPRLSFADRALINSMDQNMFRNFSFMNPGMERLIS

As usually defined, the inhibition is the relative decrease from the control value, in per cent. As to `CCS(=O)(=O)c1ccc(OC)c(Nc2ncc(-c3cccc(C(C)=O)c3)o2)c1`, the inhibition in experiment [1] is 0.17%; in experiment [2], 1.47%; in experiment [3], 1.88%; in experiment [4], 0.74%; in experiment [5], 0.95%; in [6], -0.44%. The inhibition came to 3.77% in [7]; 3.76% in experiment [8]; 3.11% in experiment [9]; 2.68% in experiment [10]; 1.69% in [11]; 1.79% in experiment [12]. Besides, the inhibition in [13] was -0.79%; in [14], 2.27%; in experiment [15] it was 3.34%; in experiment [16], 1.16%; in experiment [17], 1.89%; in experiment [18], 2.32%. Moreover, the inhibition in experiment [19] came to 2.22%; in experiment [20] it was 2.04%.

`CC1=C(C(=O)Nc2ccc3[nH]nc(C)c3c2)C(c2ccc(C(F)(F)F)cc2)CC(=O)N1` (stereo not given): the inhibition is 1.14% in [1]; 3.3% in experiment [2]; 26.6% in experiment [3]; 0.72% in experiment [4]; 7.98% in [5]; -0.41% in experiment [6]. In addition, the inhibition was -0.53% in experiment [7]; 3.4% in [8]; 9.11% in [9]; 4.48% in [10]; 6.95% in experiment [11]; 1.92% in experiment [12]. Further, the inhibition in experiment [13] is 2.85%; in [14], 2.33%; in experiment [15] it was 6.09%; in [16], 0.62%; in experiment [17] it was 1.95%; in [18], 2.86%. In addition, the figures for the inhibition in experiment [19] and in [20] were 8.82% and 2.82%, respectively.

As for `COc1ccccc1-c1cc(/C=C2\C(=O)Nc3ncc(Br)cc32)cc(Br)c1O`, the inhibition in experiment [1] was 2.09%; in experiment [2], 1.83%; in experiment [3], 1.05%; in [4], 0.82%; in experiment [5], 1.73%; in experiment [6], -0.31%. The inhibition in experiment [7] was 0.26%; in experiment [8] it was 2.06%; in experiment [9] it was 1.62%; in experiment [10] it was -0.61%; in experiment [11], 2.98%; in experiment [12], 0.64%. Moreover, the inhibition turned out to be 2.57% in experiment [13]; 1.61% in experiment [14]; 1.73% in experiment [15]; 2.24% in experiment [16]; 0.81% in experiment [17]; 3.57% in experiment [18]. For the same molecule, the results for the inhibition in [19] and in experiment [20] were 6.42% and 4.74%, respectively.

With `Cn1c(-c2nonc2N)nc2cnccc21`, the inhibition turned out to be 4.21% in experiment [1]; 2.05% in [2]; 6.79% in experiment [3]; 0.48% in experiment [4]; 2.7% in experiment [5]; 7.33% in experiment [6]. The inhibition in [7] stood at 36.2%; in experiment [8], 6.3%; in [9], 29.4%; in [10] it was 1.7%; in experiment [11] it was 2.78%; in experiment [12], 1.03%. Moreover, the inhibition was determined as 3.76% in experiment [13]; 1.13% in experiment [14]; 3.08% in experiment [15]; 1.16% in [16]; 5.62% in experiment [17]; 3.06% in experiment [18]. The inhibition in experiment [19] came to 14.8%; in experiment [20] it was 2.42%.
